Source: PubChem BioAssay (several laboratories)
E-sel TNF inh – E-selectin induction blockers in HUVEC – imaging, immunofluorescence, high content, primary screen; HUVEC TNFa-induced E-selectin immunofluorescence; inhibition, % at 2 µM; 120,000 tested, 0.71% active;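 active means inhibition above the batch mean plus 3 SD, and confirmed as a hit on visual image review, cut at about 43% in these data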;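 further: 0% = TNF-stimulated DMSO wells and 100% = unstimulated control wells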
CYP2C19 act – human CYP2C19 activators, primary screen, biochemical, luminescence; activation factor at 5 µM; AID 1025, 2008; 96,000 tested, under 10 active; recombinant CYP2C19, luciferin-H EGE luminescence; stronger effect = higher value; 0 = fully inhibited enzyme, 1 = untreated enzyme; Cytochrome P450 2C19 (Homo sapiens), P33261;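 active means activation factor of at least 2 at 5 µM in the primary screen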;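 further: 0 = wells with 2.5 mM tranylcypromine and 1 = vehicle-only wells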
Target sequence (P33261 whole entry, looked up): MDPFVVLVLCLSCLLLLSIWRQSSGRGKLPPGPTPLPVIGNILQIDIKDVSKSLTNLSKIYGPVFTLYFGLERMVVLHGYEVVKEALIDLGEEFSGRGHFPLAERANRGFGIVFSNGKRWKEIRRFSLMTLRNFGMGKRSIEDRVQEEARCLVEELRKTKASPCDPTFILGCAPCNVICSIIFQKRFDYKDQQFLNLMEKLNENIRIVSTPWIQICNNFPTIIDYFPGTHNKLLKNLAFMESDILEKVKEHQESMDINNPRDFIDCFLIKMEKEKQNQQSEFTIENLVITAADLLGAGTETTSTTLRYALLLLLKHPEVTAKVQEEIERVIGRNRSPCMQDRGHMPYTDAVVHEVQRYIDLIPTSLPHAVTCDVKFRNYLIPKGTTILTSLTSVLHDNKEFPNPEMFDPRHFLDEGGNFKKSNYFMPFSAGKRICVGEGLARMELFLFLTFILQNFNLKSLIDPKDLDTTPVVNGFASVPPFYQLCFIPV
CYP2C19 inhib – blockers of cytochrome P450 2C19 activity – biochemical, luminescence, ADME assay, primary screen. AID 778, 2007. CYP2C19 Supersomes, luciferin-H EGE luminescence, 30 min. 96,000 tested, 21% active. inhibition, % at 5 µM. P33261;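 active means CYP2C19 inhibition above a set limit at 5 µM in the primary screen, cut at about 50% in these data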;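 further: plate controls were negative control wells for no effect and 2.5 mM tranylcypromine positive control for full effect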
CYP2C9 inhib – blockers of cytochrome P450 2C9 activity – biochemical, luminescence, ADME assay, primary screen | inhibition, % at 5 µM | P11712 | AID 777, 2007 | 96,000 tested, 20% active | CYP2C9 Supersomes, luciferin-H conversion;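 active means blocking of liver enzyme CYP2C9 beyond about 50% at 5 µM, limit read from the data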
CYP2C9 act – human CYP2C9 activators, primary screen, biochemical, luminescence; 96,000 tested, 1.4% active; activation factor at 5 µM; recombinant CYP2C9, luciferin-H conversion; stronger effect = higher value; factor 1 = untreated enzyme, 0 = blocked; Cytochrome P450 2C9 (Homo sapiens), P11712;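 active means activation factor of 2 or more for CYP2C9 at a 5 µM dose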;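 further: 0 = sulfaphenazole-blocked wells and 1 = vehicle-only wells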
F-actin modifier – modifiers of F-actin cytoskeleton organization, primary screen, imaging, HUVEC, phalloidin staining, high-content imaging. 91,000 tested, 0.18% active. AID 836, 2007. inhibition, % at 2 µM. HUVEC TNFa F-actin phalloidin imaging;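 active means inhibition above the batch mean plus 3 SD and confirmed as a hit by visual image inspection, cut at about 30% in these data, passing the limit was not always enough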
* hit, by the source's call; ? = inconclusive; nt = no result shown. Compounds with a hit are over-represented: about 22% of the library has one in this group of screens.

SMILES | E-sel TNF inh | CYP2C19 act | CYP2C19 inhib | CYP2C9 inhib | CYP2C9 act | F-actin modifier
COC(=O)C1=C(C)N=C2SC(C)C(=O)N2C1c1ccc(C(=O)OC)cc1 (stereo not drawn) | -26 | 0.2 | 78* | 30 | 0.7 | -31
CC(C)[C@H](NC(=O)Nc1ccc2c(c1)OCCO2)C(=O)O | -12 | 1.2 | -16 | -27 | 1.3 | -8
CCc1nc(N)c(C#N)c(-c2cccnc2)c1C | -41 | 1 | 3 | -11 | 1.1 | nt
Cc1nc(CS(=O)(=O)c2ccc(Cl)cc2)cc(Sc2ccccc2Cl)n1 | 27 | 0.5 | 52* | 67* | 0.3 | 44
CCNC(=O)CCSc1nnc(-c2ccncc2)o1 | -14 | nt | nt | nt | nt | nt
COc1ccc(C)cc1S(=O)(=O)N(C)CC(=O)N1CCCCC1 | ? | nt | nt | nt | nt | 23
CCCc1cc(C(=O)Cc2ccc(F)cc2)c(O)cc1O | -17 | 0 | 98* | 100* | 0 | 4
O=S(CCc1ccncc1)Cc1ccccc1 (stereo not drawn) | -8 | 0.2 | 85* | 53* | 0.5 | nt
O=C(Cn1cc([N+](=O)[O-])cn1)NCC1CCCO1 (stereo not drawn) | -39 | nt | nt | nt | nt | nt
CCS(=O)(=O)n1nc(-c2ccccc2)nc1NCc1ccco1 | -3 | nt | nt | nt | nt | 10
O=C(c1ccc(-c2ccccc2)cc1)N1CCN(C(=O)c2ccco2)CC1 | nt | 0.8 | 16 | 17 | 0.8 | nt
O=C(CCCC(=O)Nc1cccnc1)Nc1cccnc1 | -6 | nt | nt | nt | nt | 6
COc1ccc(OC)c(NC(=O)C2CC(=O)N(c3ccc(Br)cc3)C2)c1 (stereo not drawn) | -13 | 0.1 | 86* | 84* | 0.2 | 40
C/C(=N/NC(=O)c1cc2ccccc2cc1O)C1C(=O)c2ccccc2C1=O | -8 | 0.1 | 91* | 98* | 0 | -14
Cc1cccc(C)c1NC1=C(Cl)C(=O)OC1OC(=O)c1ccccc1 (stereo not drawn) | -2 | nt | nt | nt | nt | nt
Cc1ccc(N(C)C(=O)N2CCN(c3ccccn3)CC2)cc1 | nt | 0.8 | 21 | 53* | 0.5 | -6
Cc1ccc(-c2nnn(CC(=O)N(c3ccccc3F)C(C(=O)NCC3CCCO3)c3c[nH]c4ccccc34)n2)cc1 (stereo not drawn) | -5 | 0.6 | 36 | 75* | 0.2 | -36
CCN1C(=O)/C(=C2/Sc3ccc(OC)cc3N2C)SC1=Nc1cccc(O)c1 | 12 | 0.6 | 36 | 55* | 0.4 | -25
CCCNS(=O)(=O)c1ccc(-n2cnnn2)c(OC)c1 | -5 | nt | nt | nt | nt | nt
CCOc1ccc(NC(=O)CSCc2cnn(-c3ccccc3)c2-n2cccc2)cc1 | -5 | 0 | 98* | 94* | 0.1 | 8
CC(C)(C)c1[nH]nc2c1C(c1ccc(OC(=O)c3ccco3)cc1)C(C#N)=C(N)O2 (stereo not drawn) | -3 | 0.3 | 65* | 71* | 0.3 | -13
Cc1ccc(-c2nnc(CSc3nnc(COc4ccccc4)n3-c3ccccc3)o2)cc1 | -18 | 0.1 | 92* | 98* | 0 | 6
COc1ccccc1N1CCN(C(=O)c2nn(-c3ccccc3OC)c(=O)c3ccccc23)CC1 | -23 | 0.5 | 49 | 58* | 0.4 | nt
CC(C)C(C(=O)Nc1ccc(S(=O)(=O)N2CCOCC2)cc1)N1C(=O)c2ccccc2C1=O (stereo not drawn) | -3 | 1.1 | -9 | 5 | 0.9 | -20
Cc1oc(-c2ccccc2F)nc1CSCC(=O)NCc1ccc2c(c1)OCO2 | -12 | 0.2 | 78* | 75* | 0.3 | 6
SMILES | E-sel TNF inh | CYP2C19 act | CYP2C19 inhib | CYP2C9 inhib | CYP2C9 act | F-actin modifier
O=C(CSc1nnc(-c2ccco2)o1)N1CCN(c2ccccc2)CC1 | -11 | nt | nt | nt | nt | nt
Cc1ccc([N+](=O)[O-])cc1NC(=O)c1ccc(C(C)(C)C)cc1 | -66 | 0.8 | 17 | -46 | 1.5 | 2
C=CCn1c(SCC(=O)O)nnc1-c1ccccc1 | -22 | nt | nt | nt | nt | 23
O=C(Nc1ccc2cn[nH]c2c1)c1c(Cl)cccc1Cl | 8 | nt | nt | nt | nt | nt
O=C(CCc1nc2ccccc2s1)OCC(=O)c1ccccc1 | -10 | nt | nt | nt | nt | nt
Cn1c(SCc2ccc(Br)cc2)nnc1-c1cccs1 | nt | 0 | 97* | 76* | 0.2 | 9
Cc1ccc(-c2nc3ncccn3c2Nc2ccc3c(c2)OCCO3)o1 | -8 | 0.6 | 43 | 53* | 0.5 | -20
CCc1cccc(C)c1NC(=S)N(Cc1cccnc1)Cc1ccco1 | 12 | nt | nt | nt | nt | nt
Cc1sc2nc(CC(=O)N3CCCC3)[nH]c(=O)c2c1C | 4 | nt | nt | nt | nt | nt
O=C(CSc1nnc(-c2ccccc2NC(=O)c2ccccc2)o1)OC1CCCCC1 | 12 | nt | nt | nt | nt | 11
O=S(=O)(N1CCOCC1)N1CCCN(S(=O)(=O)N2CCOCC2)CC1 | 2 | 1 | 4 | 6 | 0.9 | -3
O=C(Nc1ccc(-c2nc3ccccc3[nH]2)cc1)c1ccc(N2C(=O)CCC2=O)cc1 | -16 | nt | nt | nt | nt | nt
O=C(COC(=O)c1ccccc1NC(=O)c1ccco1)NC1CCCCC1 | -10 | 0.9 | 6 | 29 | 0.7 | 20
CN(C)c1ccc(P(=O)(Nc2cccc(C(F)(F)F)c2)N2CCOCC2)c(NC(=O)c2cccs2)c1 (stereo not drawn) | 9 | nt | nt | nt | nt | nt
O=C(COC(=O)c1cc(S(=O)(=O)N2CCOCC2)ccc1O)NCCc1ccccc1 | 5 | 0.5 | 49 | 83* | 0.2 | 3
CCOC(=O)N1CCN(C(=O)c2ccc(NC(=O)c3ccc(C)cc3)cc2)CC1 | 8 | 0.5 | 48 | 70* | 0.3 | 20
CC(=O)/C(=N\Nc1ccccc1)Oc1ccc([N+](=O)[O-])cc1 | -2 | nt | nt | nt | nt | -1
Cc1cc2c(cc1C)N(C(=O)CSC1=NCCS1)C(C)(C)c1ssc(=S)c1-2 | -44 | 0.2 | 78* | 70* | 0.3 | -28
Cc1ccc(-c2nc(Nc3ccccc3)n[nH]2)cc1 | -3 | 0.3 | 69* | 27 | 0.7 | -22
CCOc1ccccc1N(C(=O)c1ccco1)C(C(=O)NC1CCCC1)c1cccnc1 (stereo not drawn) | -7 | 0.4 | 56* | 17 | 0.8 | -10
Clc1ccc(OCc2nc(-c3ccncc3)no2)c(Cl)c1 | -12 | 0 | 96* | 95* | 0.1 | -10
CC(=O)Nc1ccc(S(=O)(=O)N[C@@H](C)C(=O)Nc2ccc(N3CCOCC3)cc2)cc1 | -7 | 1 | 5 | 6 | 0.9 | -8
